A number with no mark means an inactive call. Activity calls are given as the source filed them. Calls come from the whole dose curve; as a rule, active = well fitted curve in the direction sought with a large enough effect in the repeat runs; inconclusive = weak or mixed curves; inactive = flat fitted curve, though single readings scatter. Non-standard residues stand in square brackets, D forms with d. Residues, ends and D or L forms follow the SMILES beside them. pGlu = O=C1CC[C@@H](C(=O)O)N1
experiment: qHTS assay to test for compound auto fluorescence at 535 nm (green) in HepG2 cells (AID 720675); conditions: green autofluorescence 485/535 nm, 1 h; series mostly up to 46 µM; fluorescence, % of fluorescein control: at the top concentration
From the text: National Center for Advancing Translational Sciences [NCATS]
NIH Chemical Genomics Center [NCGC]
U.S. Environmental Protection Agency [EPA]
National Institutes of Environmental Health Sciences [NIEHS]
National Toxicology Program [NTP]
U.S. Food and Drug Administration [FDA]
Compound auto fluorescence often interferes with screening of the compound library against various biological targets and signaling pathways. Some of these compounds may have fluorophoric properties. Such properties may interfere with the assay outputs resulting in false positives and/or negatives. To decrease such complications and ensure the compound activities are relevant in terms of biological response, the Tox21 10K compound library was screened for auto fluorescence.
From the fluorophores used as reporter signals in our screening assays, the auto fluorescence equivalencies of compounds against three fluorophores have been evaluated: Triamterene, Fluorescein and Rose Bengal sodium for blue, green and red fluorescence, respectively. The fluorescence intensities were measured using Excitation/Emission wavelengths at 405/460nm, 485/535nm and 540/590nm for blue, green and red labels, respectively. This assay includes the green fluorescence data.
Tox21 Assay Protocol Summary:
2,000 HepG2 cells in 5 uL of culture medium (MEM containing 10% FBS) per well were dispensed into black wall/clear bottom 1536-well plates using a Multidrop Combi Dispenser (ThermoFisher Scientific, Waltham, MA). The assay plates were incubated overnight at 37 C to allow cell attachment to the well bottom, followed by the transfer of 23 nL compound or DMSO vehicle by a pintool work station (Kalypsys , San Diego, CA). After the assay plates were incubated for 1 hr at 37 C and 5% CO2, fluorescence intensities in the assay plates were measured by an Envision (PerkinElmer, Shelton, CT) plate reader using three labels for measuring blue, green and red fluorescence at […] 460, 535 and 590 nm respectively.
% is set by controls: 0 for no effect and ±100 for the full control effect; potency is the fitted concentration of half-maximal effect.

SMILES	fluorescence, % of fluorescein control	Potency
C=C1c2c(Cl)ccc(O)c2C(O)=C2C(=O)[C@]3(O)C(O)=C(C(N)=O)C(=O)[C@@H](N(C)C)[C@@H]3[C@@H](O)[C@H]12	0.0283% [at 18.6 µM]	
O=C(O)CN(CC(=O)O)CC1=CC2C(=CC1=O)Oc1cc(O)c(CN(CC(=O)O)CC(=O)O)cc1C21OC(=O)c2ccccc21 (stereo not given)		10 µM (active)
COc1ccc(C[C@@H](C)NC[C@H](O)c2ccc(O)c(NC=O)c2)cc1	0.0854%	
CCC(=O)O[C@H]1CC[C@H]2[C@@H]3CCc4cc(O)ccc4[C@H]3CC[C@]12C	0.045%	
C=C1C(=O)O[C@H]2[C@H]1CC/C(C)=C\CC[C@@]1(C)O[C@@H]21	-0.294%	
Cc1cc(/C=C/c2ccc3cc(N(C)C)ccc3[n+]2C)c(C)n1-c1ccccc1	4.27% [at 18.6 µM]	
COc1ccccc1N1CCN(CCCC(=O)c2ccc(F)cc2)CC1	-0.127%	
CC(O)CN(C)C (stereo not given)	-0.099%	
CN[C@@H]1[C@H](O[C@H]2[C@H](O[C@H]3[C@H](O)[C@@H](O)[C@H](N=C(N)N)[C@@H](O)[C@@H]3N=C(N)N)O[C@@H](C)[C@]2(O)CO)O[C@@H](CO)[C@H](O)[C@H]1O	-0.0792%	
CCCCCCCCCCCCCCCCCC(=O)[O][Al]	-0.013%	
CN(CCO)CC(O)Cn1cnc2c1c(=O)n(C)c(=O)n2C (stereo not given) (tested in a mixture with another compound)	-0.0087%	
C[C@@H]1C/C=C/C=C/C=C/C=C/[C@H](O[C@@H]2O[C@H](C)[C@@H](O)[C@H](N)[C@@H]2O)C[C@@H]2O[C@](O)(C[C@@H](O)C[C@H]3O[C@@H]3/C=C/C(=O)O1)C[C@H](O)[C@H]2C(=O)O	0.134%	
CCCCCCCN(CC)CCCC(O)c1ccc(NS(C)(=O)=O)cc1 (stereo not given)	-0.123%	
CN[C@@H]1CCc2[nH]c3ccc(C(N)=O)cc3c2C1	-0.153%	
O=S(=O)(O)c1cc(O)c2c(N=Nc3ccc(Nc4ccccc4)c4c(S(=O)(=O)O)cccc34)cc(S(=O)(=O)O)cc2c1	-0.363%	
C[C@]12C=CC(=O)N[C@@H]1CC[C@@H]1[C@@H]2CC[C@]2(C)[C@@H](C(=O)Nc3cc(C(F)(F)F)ccc3C(F)(F)F)CC[C@@H]12	0.0321%	
CCOC(=O)c1cc(-c2ccccc2)nc2ccc(C)cc12	-0.0258%	
O=C1CCC(=O)N1CO	0.0092%	
FCOC(C(F)(F)F)C(F)(F)F	-0.0365%	
CCOC(=O)c1c[nH]c2cc(OCC(C)C)c(OCC(C)C)cc2c1=O	0.0223%	

SMILES	fluorescence, % of fluorescein control	Potency
O=C(O)c1ccc(OCCn2ccnc2)cc1	-0.139%	
CC[C@H](C)[C@H](NC(=O)[C@H](Cc1ccccc1)NC(=O)[C@H](C)NC(=O)[C@H](CC(=O)O)NC(=O)[C@H](CCCCN)NC(=O)[C@H](CO)NC(=O)[C@@H]1CCCN1C(=O)[C@@H]1CCC(=O)N1)C(=O)NCC(=O)N[C@@H](CC(C)C)C(=O)N[C@@H](CCSC)C(N)=O ([pGlu]PSKDAFIGLM-NH2)	-0.0775%	
CCN(CC)CCOc1ccccc1OC	-0.286%	
C[N@+]12CCCC[C@@H]1CCC(=C(c1cccs1)c1cccs1)C2	-0.106%	
O=C1O[C@H]2[C@H](O)[C@@H]1OC(O)[C@H]2O (stereo not given in full)	1.6%	
COc1ccc(CCNC[C@H](O)c2ccc(O)cc2)cc1OC	0.0045%	
CC(CN(C)C)CN1c2ccccc2Sc2ccc(C(F)(F)F)cc21 (stereo not given)	0.144%	
[O]=[Bi][O]C(=O)[O][Bi]=[O]	0.0289%	
COC(=O)[C@H]1[C@H]2C[C@@H]3c4[nH]c5ccccc5c4CCN3C[C@H]2C[C@@H](OC(=O)c2cc(OC)c(OC)c(OC)c2)[C@@H]1OC	1.79%	
CN(C)CCCN1c2ccccc2C(C)(C)c2ccccc21	0.0146%	
Cc1cc2nc3c(=O)[nH]c(=O)nc-3n(C[C@H](O)[C@H](O)[C@H](O)COP(=O)(O)OP(=O)(O)OC[C@H]3O[C@@H](n4cnc5c(N)ncnc54)[C@H](O)[C@@H]3O)c2cc1C		14.1 µM (active)
NC(=O)OCC(O)COc1ccc(Cl)cc1 (stereo not given)	-0.154% [at 18.6 µM]	
CCC(=O)OCC(=O)[C@@]1(OC(=O)CC)[C@@H](C)C[C@H]2[C@@H]3CCC4=CC(=O)C=C[C@]4(C)[C@@]3(Cl)[C@@H](O)C[C@@]21C	-0.0805%	
O=C(Cn1c(=O)sc2ccc(Cl)cc21)N1CCN(CCO)CC1	-0.0112%	
CCCCCCCCCCCCCCCC(=O)OC[C@@H](COP(=O)([O-])OCC[N+](C)(C)C)OC(=O)CCCCCCCCCCCCCCC	0.0122%	
CN1CCCC(CN2c3ccccc3Sc3ccccc32)C1 (stereo not given)	0.0184%	
CCOc1ccc(N=C(C)Nc2ccc(OCC)cc2)cc1	0.0253%	
CCOC(=O)C1=C[C@@H](OC(CC)CC)[C@H](NC(C)=O)[C@@H](N)C1	-0.14%	
Cc1cccc(C)c1Nc1ncccc1C(=O)O	0.0093%	
NC(=S)N=Nc1ccc(NN=C(N)N)cc1	-0.294%	

Reference: PubChem BioAssay (Tox21)
